Read-out in experiment [1]: Hypoxia-inducible factor 1-alpha (Homo sapiens) (UniProt Q16665)
As to the kind of experiment: LTEA_HepaRG_HIF1A: Life Technologies and Expression Analysis (LTEA) Assay for Hypoxia-inducible factor 1 (HIF1A) Trancription factor using HepaRG (AID 2283503). The settings on record: mRNA level, 48 h; actives raise or lower the signal. In a few lines:
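HIF1A transcript level read by qRT-PCR (ACTB, GAPDH, POLR2A normalization) after 48 h chemical exposure of HepaRG cultures. Eight half-log concentrations, top 100 uM, 0.5% DMSO vehicle, duplicates; bidirectional curve fit against DMSO baseline.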

Experiment [2] has as its target human Matrix Metalloproteinase-2 (MMP2), MMP2 (gene 4313) (UniProt P08253). As to the kind of experiment: NVS_ENZ_hMMP2: NovaScreen (NVS) Enzymatic Assay for human Matrix Metalloproteinase-2 (MMP2) (AID 2283184; active = hit-call score of the fitted dose curve at least 0.9, where 1 is the maximum). An outline of the steps:
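Compounds first screened in duplicate at a single 25 uM, with actives followed up in concentration series. Recombinant human MMP2 cleaves a fluorogenic substrate; fluorescence taken at 1 h, inhibition fitted relative to DMSO.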

In experiment [3] the target is Estrogen receptor (Homo sapiens) (UniProt P03372). Briefly: CCTE_Deisenroth_AIME_384WELL_LUC_Active: CCTE's 384-well Estrogen Receptor Transactivation Assay with AIME metabolic competence (ERTA luciferase; metabolism positive), Deisenroth Lab (AID 2284030; active = hit-call score of the fitted dose curve at least 0.9, where 1 is the maximum). An outline of the steps: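 Chemicals (10-point, 0.002-200 uM) were first incubated 2 hours with alginate-immobilized induced male Sprague Dawley rat liver S9. The conditioned medium was then applied to VM7Luc4E2 cells for 24 hours, with ER luciferase induction read by luminescence relative to 17beta-estradiol.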

The target is the same in experiment [4]. Briefly: CCTE_Deisenroth_AIME_384WELL_LUC_Inactive: CCTE's 384-well Estrogen Receptor Transactivation Assay without AIME metabolic competence (ERTA luciferase; metabolism negative), Deisenroth Lab (AID 2284038; active = hit-call score of the fitted dose curve at least 0.9, where 1 is the maximum;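 also: VM7Luc4E2 breast cells given medium preincubated 2 h with S9-free microspheres; hits raise estrogen receptor luciferase signal so potencies reflect agonists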). An outline of the steps:
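VM7Luc4E2 ER transactivation, luciferase bioluminescence after 24 h, using medium pre-incubated 2 h with S9-free alginate microspheres. Concentrations 0.002–200 uM; gain of signal fitted relative to 17beta-estradiol.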

For experiment [5] the target is unchanged. As to the kind of experiment: CCTE_Deisenroth_AIME_384WELL_LUC_Shift: CCTE's 384-well Estrogen Receptor Transactivation Assay with AIME metabolic competence data shift (ERTA luciferase; difference in metabolism positive and negative), Deisenroth Lab (AID 2284041).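 Also: shift is response with S9 minus without S9 so positive means metabolism raised ER signal.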 An outline of the steps:
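Here, parent compounds undergo 2 h phase I metabolism by PB/BNF-induced rat S9 before 24 h transactivation in VM7Luc4E2 cells; the curve models S9-positive minus S9-negative response over a 10-point series.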

The next experiment deals with AR (gene 367) (UniProt P10275). As to the kind of experiment: ACEA_AR_agonist_80hr: ACEA Biosciences xCELLigence Real-Time Cell Analysis on Androgen Receptor Agonism for Proliferation (AID 2283783; active = hit-call score of the fitted dose curve at least 0.9, where 1 is the maximum;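 also: hits increase impedance growth signal above DMSO baseline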). In a few lines:
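Real-time cell-growth kinetics were recorded by electrode impedance in 22Rv1 cells exposed to test chemicals up to 100 uM final; the 80 h timepoint served as the readout, fitted upward relative to DMSO controls, in biological duplicate.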

Experiment [6] has as its target rat CYP2C11, Cyp2c11 (gene 29277) (UniProt P08683). As to the kind of experiment: NVS_ADME_rCYP2C11: NovaScreen (NVS) CYP450-related Enzyme Activity (ADME) Assay for rat CYP2C11 (AID 2283118; active = hit-call score of the fitted dose curve at least 0.9, where 1 is the maximum). In a few lines: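 Screened first at 10 uM in duplicate, hits followed by concentration-response. Recombinant rat enzyme activity monitored by fluorescence 0.33 h post-dosing, normalised to acetonitrile negative control.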

Experiment [7] concerns the target rat CYP2C13, Cyp2c13 (gene 171521) (UniProt P20814). Briefly: NVS_ADME_rCYP2C13: NovaScreen (NVS) CYP450-related Enzyme Activity (ADME) Assay for rat CYP2C13 (AID 2283121; active = hit-call score of the fitted dose curve at least 0.9, where 1 is the maximum). An outline of the steps:
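Inhibition is read as decreased fluorescent product formation, referenced to acetonitrile vehicle. Cell-free recombinant rat Cyp2c13 reaction ran 0.75 hour; compounds first at 10 uM in duplicate, then concentration series for actives.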

For experiment [8], the target named is rat CYP2A1, Cyp2a1 (gene 24894) (UniProt P11711). Briefly: NVS_ADME_rCYP2A1: NovaScreen (NVS) CYP450-related Enzyme Activity (ADME) Assay for rat CYP2A1 (AID 2283114). An outline of the steps:
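Cell-free fluorescence enzyme-activity read on recombinant rat CYP2A1, taken 0.75 h post-dosing. Compounds were screened in duplicate at 10 uM, then hits tested in concentration series (max 20 uM); inhibition scored relative to acetonitrile baseline.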

Experiment [9] can be described thus: STM_H9_OrnithineISnorm_perc: Stemina devTOX quickPredict H9 human embryonic stem cell (hESC)-based Assay for Ornithine (ORN) Metabolite Biomarker, Normalized (AID 2283712).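 Also: ornithine released into spent medium during last day measured by mass spectrometry.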 An outline of the steps:
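Ornithine in spent medium from the last 24 h of a 72 h exposure, deproteinised and quantified by UPLC-HRMS against an isotope-labelled internal standard, expressed relative to 0.1% DMSO. Pluripotent H9 cells; compound refreshed every 24 h.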

A short description of experiment [10]: STM_H9_CystineISnorm_perc: Stemina devTOX quickPredict H9 human embryonic stem cell (hESC)-based Assay for Cystine (CYSS) Metabolite Biomarker, Normalized (AID 2283713). An outline of the steps: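 Cystine in spent media from the last 24 h of a 72 h H9 hESC exposure (daily re-dosing), measured by UPLC-HRMS. Values normalized to isotopic internal standard, then to 0.1% DMSO; viability via CellTiter-Fluor.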

The nature of experiment [11]: CCTE_Shafer_MEA_dev_AB: CCTE's Alamar Blue Assay for Cytotoxicity in the Neural Network Formation Assay, Shafer Lab (AID 2284083; active = hit-call score of the fitted dose curve at least 0.9, where 1 is the maximum;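 also: resazurin reduction fluorescence as viability of cultured neurons; twelve days of exposure from plating with re-dosing on DIV 5 and 9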). An outline of the steps:
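Resazurin fluorescence, relative to DMSO, gauges viability after twelve days of exposure that began at plating of rat cortical neurons (1.5 x 10^5 cells/well, 48-well MEA); treatment renewed with full medium exchange on DIV 5 and 9.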

The test system of a further experiment is rat CYP2C6, gene 293989. Briefly: NVS_ADME_rCYP2C6: NovaScreen (NVS) CYP450-related Enzyme Activity (ADME) Assay for rat CYP2C6 (AID 2283120; active = hit-call score of the fitted dose curve at least 0.9, where 1 is the maximum). An outline of the steps: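 Compounds first tested in duplicate at 10 uM, hits (e.g. 30% inhibition) re-run in singleton dose series to a 20 uM top concentration. Enzyme activity of recombinant rat CYP2C6 measured via fluorescent substrate turnover after 1 h; acetonitrile baseline.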

Experiment [12] can be described thus: UKN5_HCS_SBAD2_cell_viability: Viability Assessment in the University of Konstanz (UKN) Leist Lab Neurite Outgrowth Assay in human iPSC-derived immature Dorsal Root Ganglia Neurons (UKN5) (AID 2284056). In a few lines: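 iPSC-derived immature peripheral neurons (SBAD2) seeded on Matrigel with CHIR99021, SU5402 and DAPT, dosed 1 h later for 24 h. Viability from Hoechst H-33342 and calcein-AM live staining, high-content imaging; bidirectional fit versus DMSO.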

Experiment [13] is described as follows: UKN5_HCS_SBAD2_neurite_outgrowth: University of Konstanz (UKN) Leist Lab Neurite Outgrowth Assay in human iPSC-derived immature Dorsal Root Ganglia Neurons (UKN5) (AID 2284070). The following applies: actives raise or lower the signal. An outline of the steps:
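Neurite area from calcein-AM high-content images after 24 h exposure (staining included), with H-33342 for viability, fitted both directions against DMSO. Cells: thawed immature SBAD2 peripheral neurons, 100.000 cells/cm2, with CHIR99021, SU5402, DAPT; dosing 1 h after seeding.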

A short description of experiment [14]: UKN2_HCS_IMR90_neural_migration: University of Konstanz (UKN) Leist Lab Neural Crest Cell Migration Assay in human induced IMR90 Pluripotent Stem Cells (UKN2) (AID 2284204). The following applies: actives raise or lower the signal. In a few lines:
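Using a 96-well stopper format with PLO/laminin/fibronectin coating, neural crest cells from iPSC migrate in cytokine-supplemented N2-S medium; after 24 h, chemicals are applied for a further 24 h, then cells are imaged after dye staining.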

A short description of experiment [15]: UKN4_HCS_LUHMES_neurite_outgrowth: University of Konstanz (UKN) Leist Lab Neurite Outgrowth Assay in human LUHMES cells (UKN4) (AID 2284206). The settings on record: actives raise or lower the signal. An outline of the steps:
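After 24 h compound treatment beginning shortly after replating of 2-day-differentiated LUHMES cells, calcein-AM and H-33342 live staining allowed high-content imaging of neurite area and viability. Fitted bidirectionally against DMSO.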

The nature of experiment [16]: UKN4_HCS_LUHMES_cell_viability: Viability Assessment in the University of Konstanz (UKN) Leist Lab Neurite Outgrowth Assay in human LUHMES cells (UKN4) (AID 2284232). In a few lines: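 Viability was read by high-content imaging of calcein-AM/H-33342-stained cells after 24 h toxicant exposure, staining included. Cells: human LUHMES on day 2 of dopaminergic differentiation, dosed shortly after attachment; DMSO baseline, bidirectional curve fitting.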

Experiment [17] can be described thus: UKN2_HCS_IMR90_cell_viability: Viability Assessment in the University of Konstanz (UKN) Leist Lab Neural Crest Cell Migration Assay in human induced IMR90 Pluripotent Stem Cells (UKN2) (AID 2284233).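 Also: viability of neural crest cells differentiated from IMR90 iPSC measured by calcein-AM fluorescence imaging; cells exposed to compound for 24 h after a 24 h migration phase.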 An outline of the steps:
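cMINC format, iPSC-derived neural crest (IMR90); 24 h migration (EGF/FGF, N2-S), then 24 h toxicant. Calcein-AM/H-33342 stain 30 min; fluorescence intensity by HCS; DMSO-normalised, bidirectional fitting.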

The target of experiment [18] is human Vascular Endothelial Growth Factor Receptor 1 (VEGFR1), FLT1 (gene 2321) (UniProt P17948). Briefly: NVS_ENZ_hVEGFR1: NovaScreen (NVS) Enzymatic Assay for human Vascular Endothelial Growth Factor Receptor 1 (VEGFR1) (AID 2283226; active = hit-call score of the fitted dose curve at least 0.9, where 1 is the maximum). An outline of the steps: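 Kinase activity of recombinant human VEGFR1 was read by fluorescence after electrophoretic separation of product from substrate, 1 h post-dosing; initial duplicate single-point testing at 25 uM, followed by concentration-series follow-up, with DMSO as baseline.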

Results filed as inconclusive are left out. Calls of active or inactive are those of the source. The calls were made as follows, unless noted: active = hit-call score of the fitted dose curve at least 0.9, where 1 is the maximum; inactive = score below 0.9.

Chain of Estrogen receptor (Homo sapiens) (P03372 whole entry, looked up): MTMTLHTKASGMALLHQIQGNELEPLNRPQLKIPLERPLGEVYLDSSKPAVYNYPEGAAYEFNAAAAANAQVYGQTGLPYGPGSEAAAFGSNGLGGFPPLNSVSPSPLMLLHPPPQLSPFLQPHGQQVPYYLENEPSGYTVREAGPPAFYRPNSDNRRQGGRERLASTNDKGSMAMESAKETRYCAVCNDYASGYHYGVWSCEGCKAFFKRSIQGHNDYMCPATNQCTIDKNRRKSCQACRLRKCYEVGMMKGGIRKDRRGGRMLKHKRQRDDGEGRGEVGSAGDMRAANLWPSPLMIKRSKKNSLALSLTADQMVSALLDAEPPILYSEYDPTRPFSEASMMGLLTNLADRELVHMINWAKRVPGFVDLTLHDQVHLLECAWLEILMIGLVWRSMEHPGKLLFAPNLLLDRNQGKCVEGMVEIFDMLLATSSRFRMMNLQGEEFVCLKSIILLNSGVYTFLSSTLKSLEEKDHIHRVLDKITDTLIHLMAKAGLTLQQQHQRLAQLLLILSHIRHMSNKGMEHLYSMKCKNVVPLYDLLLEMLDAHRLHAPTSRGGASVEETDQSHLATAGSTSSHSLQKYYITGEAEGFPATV
Chain of human Matrix Metalloproteinase-2 (MMP2), MMP2 (gene 4313) (P08253 whole entry, looked up): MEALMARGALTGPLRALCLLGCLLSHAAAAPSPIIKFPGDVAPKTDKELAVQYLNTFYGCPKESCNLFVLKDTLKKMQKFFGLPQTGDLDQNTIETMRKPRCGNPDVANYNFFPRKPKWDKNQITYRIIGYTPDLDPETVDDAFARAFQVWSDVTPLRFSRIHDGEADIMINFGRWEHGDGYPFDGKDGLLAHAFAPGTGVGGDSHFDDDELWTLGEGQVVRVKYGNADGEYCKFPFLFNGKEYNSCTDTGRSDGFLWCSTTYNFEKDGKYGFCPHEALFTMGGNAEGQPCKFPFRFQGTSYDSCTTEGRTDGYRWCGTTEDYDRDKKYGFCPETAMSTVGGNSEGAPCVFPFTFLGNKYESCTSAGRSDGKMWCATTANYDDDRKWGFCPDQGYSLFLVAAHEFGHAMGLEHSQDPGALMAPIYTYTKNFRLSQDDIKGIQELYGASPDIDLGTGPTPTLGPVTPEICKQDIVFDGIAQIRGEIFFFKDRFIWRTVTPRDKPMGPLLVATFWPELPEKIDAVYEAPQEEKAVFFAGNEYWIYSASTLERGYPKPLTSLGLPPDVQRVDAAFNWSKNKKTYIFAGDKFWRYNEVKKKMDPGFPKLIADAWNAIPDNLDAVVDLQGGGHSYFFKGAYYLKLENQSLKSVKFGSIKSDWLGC
Chain of Hypoxia-inducible factor 1-alpha (Homo sapiens) (Q16665 whole entry, looked up): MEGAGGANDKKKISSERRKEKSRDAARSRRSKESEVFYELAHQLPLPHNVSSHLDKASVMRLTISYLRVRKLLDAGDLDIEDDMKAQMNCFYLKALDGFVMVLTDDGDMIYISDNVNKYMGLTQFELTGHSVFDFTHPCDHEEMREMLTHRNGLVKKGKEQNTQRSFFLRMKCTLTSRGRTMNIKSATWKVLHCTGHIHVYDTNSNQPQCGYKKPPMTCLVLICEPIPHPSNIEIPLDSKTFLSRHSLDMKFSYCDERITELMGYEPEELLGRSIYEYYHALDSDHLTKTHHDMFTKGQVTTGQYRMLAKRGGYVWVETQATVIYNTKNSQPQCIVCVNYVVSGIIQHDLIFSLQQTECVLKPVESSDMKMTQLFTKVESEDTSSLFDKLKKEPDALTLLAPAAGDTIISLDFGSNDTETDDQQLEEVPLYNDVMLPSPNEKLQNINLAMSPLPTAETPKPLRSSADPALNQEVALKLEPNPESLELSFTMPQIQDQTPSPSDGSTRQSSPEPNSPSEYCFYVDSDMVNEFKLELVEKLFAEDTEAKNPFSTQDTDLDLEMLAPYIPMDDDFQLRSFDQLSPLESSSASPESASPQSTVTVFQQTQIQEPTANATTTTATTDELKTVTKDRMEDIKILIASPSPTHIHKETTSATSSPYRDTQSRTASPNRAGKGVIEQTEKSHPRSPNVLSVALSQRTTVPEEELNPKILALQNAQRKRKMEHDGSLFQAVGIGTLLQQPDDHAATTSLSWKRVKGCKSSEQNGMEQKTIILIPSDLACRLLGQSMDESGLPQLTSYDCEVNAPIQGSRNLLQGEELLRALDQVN
Chain of rat CYP2C13, Cyp2c13 (gene 171521) (P20814 whole entry, looked up): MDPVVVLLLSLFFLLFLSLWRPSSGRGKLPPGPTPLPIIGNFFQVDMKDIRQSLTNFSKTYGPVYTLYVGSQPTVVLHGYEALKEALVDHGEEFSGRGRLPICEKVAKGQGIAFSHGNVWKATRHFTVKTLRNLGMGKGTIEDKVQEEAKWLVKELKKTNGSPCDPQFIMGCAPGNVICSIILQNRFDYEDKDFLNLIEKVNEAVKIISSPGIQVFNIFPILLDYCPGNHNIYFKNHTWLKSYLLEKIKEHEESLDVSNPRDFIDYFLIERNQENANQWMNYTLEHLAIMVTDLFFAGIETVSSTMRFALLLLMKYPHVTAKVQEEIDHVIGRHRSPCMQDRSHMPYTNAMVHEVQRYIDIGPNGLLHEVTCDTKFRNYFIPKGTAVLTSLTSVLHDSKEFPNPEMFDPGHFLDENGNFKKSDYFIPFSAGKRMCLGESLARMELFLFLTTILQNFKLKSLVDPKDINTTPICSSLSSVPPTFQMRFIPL
Chain of rat CYP2C11, Cyp2c11 (gene 29277) (P08683 whole entry, looked up): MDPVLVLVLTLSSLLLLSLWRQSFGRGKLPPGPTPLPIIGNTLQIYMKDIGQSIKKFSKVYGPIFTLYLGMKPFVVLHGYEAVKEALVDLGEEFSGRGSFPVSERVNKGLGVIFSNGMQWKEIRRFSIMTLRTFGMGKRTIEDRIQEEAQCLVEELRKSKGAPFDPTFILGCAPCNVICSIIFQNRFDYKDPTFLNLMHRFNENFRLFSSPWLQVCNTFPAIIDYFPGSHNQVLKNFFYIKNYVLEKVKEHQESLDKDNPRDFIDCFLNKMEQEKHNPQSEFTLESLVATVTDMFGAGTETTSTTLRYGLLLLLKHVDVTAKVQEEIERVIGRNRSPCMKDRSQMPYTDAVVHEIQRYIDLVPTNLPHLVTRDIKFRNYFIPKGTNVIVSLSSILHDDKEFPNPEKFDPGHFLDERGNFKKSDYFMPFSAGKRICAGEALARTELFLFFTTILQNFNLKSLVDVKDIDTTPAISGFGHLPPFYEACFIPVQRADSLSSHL
Chain of rat CYP2A1, Cyp2a1 (gene 24894) (P11711 whole entry, looked up): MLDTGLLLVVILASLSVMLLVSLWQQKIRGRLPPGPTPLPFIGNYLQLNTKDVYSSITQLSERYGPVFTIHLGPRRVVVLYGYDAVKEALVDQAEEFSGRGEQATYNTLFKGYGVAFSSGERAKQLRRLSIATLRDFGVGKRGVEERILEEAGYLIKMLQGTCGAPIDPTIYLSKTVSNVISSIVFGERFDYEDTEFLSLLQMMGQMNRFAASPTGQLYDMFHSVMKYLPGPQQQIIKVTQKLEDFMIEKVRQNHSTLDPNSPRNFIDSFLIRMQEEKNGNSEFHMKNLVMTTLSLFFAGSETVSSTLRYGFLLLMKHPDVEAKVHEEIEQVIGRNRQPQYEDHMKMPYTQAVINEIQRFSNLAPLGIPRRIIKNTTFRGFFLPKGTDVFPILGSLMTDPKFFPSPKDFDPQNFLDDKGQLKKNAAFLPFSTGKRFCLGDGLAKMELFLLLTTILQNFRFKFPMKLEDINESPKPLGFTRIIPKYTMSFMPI
Chain of AR (gene 367) (P10275 whole entry, looked up): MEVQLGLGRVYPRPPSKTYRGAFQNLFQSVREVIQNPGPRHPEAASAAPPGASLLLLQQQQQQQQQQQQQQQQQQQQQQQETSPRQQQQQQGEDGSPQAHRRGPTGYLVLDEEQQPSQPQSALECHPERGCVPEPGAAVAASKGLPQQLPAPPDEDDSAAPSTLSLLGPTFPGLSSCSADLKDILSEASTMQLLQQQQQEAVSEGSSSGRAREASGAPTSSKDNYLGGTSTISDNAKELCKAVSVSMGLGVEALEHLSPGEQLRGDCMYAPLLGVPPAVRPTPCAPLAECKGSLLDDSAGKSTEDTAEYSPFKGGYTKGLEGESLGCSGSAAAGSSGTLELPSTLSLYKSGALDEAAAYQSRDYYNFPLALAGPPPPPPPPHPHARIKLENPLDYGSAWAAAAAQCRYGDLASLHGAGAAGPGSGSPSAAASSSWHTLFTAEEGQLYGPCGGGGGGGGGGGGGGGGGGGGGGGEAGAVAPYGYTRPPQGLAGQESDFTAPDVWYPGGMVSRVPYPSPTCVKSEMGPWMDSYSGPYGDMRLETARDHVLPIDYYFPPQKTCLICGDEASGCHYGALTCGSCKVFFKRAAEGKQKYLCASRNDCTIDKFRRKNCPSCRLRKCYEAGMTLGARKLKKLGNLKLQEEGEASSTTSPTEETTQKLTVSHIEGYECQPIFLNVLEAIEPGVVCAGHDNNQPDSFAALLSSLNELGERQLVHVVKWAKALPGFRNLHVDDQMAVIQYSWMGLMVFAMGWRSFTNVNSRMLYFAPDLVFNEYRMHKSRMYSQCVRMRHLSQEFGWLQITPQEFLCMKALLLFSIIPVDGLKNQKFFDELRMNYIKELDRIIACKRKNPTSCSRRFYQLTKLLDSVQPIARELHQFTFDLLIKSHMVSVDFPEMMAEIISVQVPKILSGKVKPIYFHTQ

`O=[N+]([O-])c1ccc(Cl)cc1`: the molecule was called inactive in experiment [1].

With `Cc1cc(C)c(C2=C(OC(=O)CC(C)(C)C)C3(CCCC3)OC2=O)c(C)c1`, the call in experiment [2], in [3], in [4] and in [5] was inactive.

On to `c1ccc2c(c1)CCCC2`, for which, in the experiment with AR (gene 367), the molecule was classed as inactive.

The AC50 is the concentration at which the activity in the assay is half-maximal. With `O=CNC(N1CCN(C(NC=O)C(Cl)(Cl)Cl)CC1)C(Cl)(Cl)Cl` (stereo not given), the AC50 in experiment [6] is 5.16 µM (active). In addition, the molecule was called inactive in [7].

`CC(Cc1ccc(C(C)(C)C)cc1)CN1C[C@@H](C)O[C@@H](C)C1` (stereo not given in full): in experiment [8], the AC50 was 3.26 µM (active).

On to `Cc1ccc(OP(=O)(Oc2ccc(C)cc2)Oc2ccc(C)cc2)cc1` (tested in a mixture with another compound), for which the result in experiment [9] and in experiment [11] was inactive. Moreover, the AC50 in experiment [10] is 58.4 µM (active).

Regarding `CC1(C)[C@H](C(=O)O[C@H](C#N)c2cccc(Oc3ccccc3)c2)[C@@H]1C=C(Br)Br`, the outcome with rat CYP2C6, gene 293989 is “inactive”; in [14], “inactive”; in [15] it was “inactive”; in [16], “inactive”; in experiment [17] it was “inactive”. Besides, the values for the AC50 in experiment [12] and in experiment [13] were 115 µM (active) and 111 µM (active), respectively.

In the case of `O=c1c2ccccc2c(=O)c2c1cc(Cl)c1[nH]c3c([nH]c12)c(Cl)cc1c(=O)c2ccccc2c(=O)c13`, the AC50 in [18] is 0.732 µM (active).

Source of the values: PubChem BioAssay (EPA / NIEHS).
